13 compounds from PubChem BioAssay (EPA / NIEHS) can be followed below.

Molecules are shown by their SMILES. “And” between values parts separate entries of the source, which are not always exact repeats. Equal values may be shown once. The source made the active and inactive calls. How the source made its calls: active means hit-call score of the fitted dose curve at least 0.9, where 1 is the maximum; inactive means score below 0.9.

Read-out in the assay: Monokine induced gamma interferon (MIG), CXCL9 (gene 4283)
Kind of assay: BSK_KF3CT_MIG: BioMAP Diversity Plus: KF3CT Assay for Monokine induced gamma interferon (MIG) Biomarker Activity (AID 2284248). The following applies: primary human keratinocytes with fibroblasts. As for the experimental part:
BSK_KF3CT is a cell-based, multiplexed-readout assay that uses keratinocytes and foreskin fibroblasts, a human skin primary cell co-culture, with measurements taken at 24 hours after chemical dosing in a 96-well plate.BSK_KF3CT_MIG is an assay component measured in the BSK_KF3CT assay. It measures MIG antibody related to regulation of gene expression using ELISA technology.Data from the assay component BSK_KF3CT_MIG was analyzed at the endpoint, BSK_KF3CT_MIG, in the positive analysis fitting direction relative to DMSO as the negative control and baseline of activity. Using a type of binding reporter, gain or loss-of-signal activity can be used to understand protein changes. To generalize the intended target to other relatable targets, this assay endpoint is annotated to the 'cytokine' intended target family, where the subfamily is 'chemotactic factor'.
The levels of cell surface (or secreted, indicated by the prefix "s") biomarker endpoints were measured by ELISA. Overt cytotoxicity to cells in confluent adherent cultures (all systems other than the BT system) was assessed by measuring total protein levels using sulforhodamine B (SRB) staining in parallel cultures at the time of biomarker measurements, indicated as SRB endpoints. For proliferation assays for adherent cell types, individual cell types are cultured at sub-confluence and relative cell numbers quantified by SRB staining at time points optimized for each system (48 h: 3C and CASM3C systems; 72 h: BT and HDF3CGF systems; 96 h: SAg system). SRB was performed by staining cells with 0.1% SRB after fixation with 10% TCA and reading wells at 560 nm.Viability and proliferation of PBMC (T cells) was quantified by Alamar Blue reduction for the SAg and BT systems. For PBMC viability (referred to as PBMC Cytotoxicity within the assay endpoint names), cells were plated (75,000/well in a 96-well plate) and then chemical samples added for 1 h before addition of activators, SEB and TSST-1 (20 ng/mL final concentration each). Cells were incubated for 90 h. Then, Alamar Blue (20 uL/well) (Invitrogen, Cat DAL1100) was added for 6 h, and the plates were read with a fluorescence microplate reader at 546/580 nm (excitation/emission). For PBMC proliferation, cells were plated and activated as above but incubated for only 16 h prior to addition of Alamar Blue. Plates were read after 6 h.
On to `O=S(=O)(O)C(F)(F)C(F)(F)OC(F)(F)C(F)(F)F`, for which the outcome was inactive.

Turning to `CCCO[Si](OCCC)(OCCC)OCCC`, the result was inactive.

Consider `CC(C)(CO)CO`, for which the outcome was inactive.

For `CC(=O)c1ccc(C)cc1`, the result was inactive.

In the case of `c1ccc(OCCOc2ccccc2)cc1`, the result was inactive.

Consider `C=C(C)C(=O)OCCC(F)(F)C(F)(F)C(F)(F)C(F)(F)C(F)(F)C(F)(F)C(F)(F)C(F)(F)F`, for which the result was inactive.

As for `O=C(O)C(F)(F)OC(F)(F)C(F)(F)OC(F)(F)C(F)(F)C(F)(F)C(F)(F)F`, the outcome was inactive.

For `CCCCN(CCO)CCO`, the result was inactive.

Consider `O=C(O)C(F)(F)C(F)(F)C(F)(F)C(F)(F)C(F)(F)C(F)(F)C(F)(F)C(F)F`, for which the result was inactive.

On to `OCC(F)(OC(F)(F)C(F)(OC(F)(F)C(F)(F)C(F)(F)F)C(F)(F)F)C(F)(F)F` (stereo not drawn), for which the AC50 is 5.41 µM (active) and 3.33 µM (active).

For `C=C(F)C(=O)OC(C(F)(F)F)C(F)(F)F`, the outcome was inactive.

`CCn1cc(C(=O)O)c(=O)c2ccc(C)nc21`: the outcome was inactive.

For the compound `CC(C)CCCC(C)(C)O`, the result was inactive.
